The values below come from the supplement of paper PMC6555819.

For this experiment, the system named is VDR:RXRa (NR concentration 270 nM, RXRa partner concentration 90 nM). Description: PBM binding z-score (relative to random genomic background probes); higher = stronger binding; sequences stand for … in GC…GCGATTGACAGCGTAGAATGAAGG
On the procedure: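 Protein-binding microarray (Agilent 4x180K custom design, double-stranded 60-nt probes: 5' GC cap, 34-nt variable region, 24-nt constant primer region; full probe sequence given). Purified or IVT nuclear receptor:RXRα heterodimers (3:1 NR:RXRα, mostly 270:90 nM) or homodimers were incubated for 1 h in PBS with 2% milk and no ligand, then detected with Alexa488 antibodies. Fluorescence from o1-orientation probes (~5 replicates averaged) was converted to z-scores against 500 random hg19 background probes. Variable regions are seed direct-repeat (DR0–DR5) sites, all their single-nucleotide variants and half-site ablations.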
With CTCGAAAGGTCGTGCTCCGGTGAGTATACCAAAC, the PBM binding z-score amounted to 3.48. The sequence AGAATGAGGTTATTAAGATCAGGTAATTGCGGTC yielded a PBM binding z-score of 2.82. Regarding CGGACTGGGGCAAGGTTACCATAACGCACAGCCA, the PBM binding z-score is 0.267. Take CAAACTAGGTCAAGAGGTTAAAGTCCGCTTCCCG: the PBM binding z-score worked out at 4.18. AGAATGAGGTTAAGATGAGGGAAACAGAATACAT had a PBM binding z-score of 1.43. The sequence AGTCAAAGTTCAGGACGAGGTTACGTAAAGCACG yielded a PBM binding z-score of 4.6. Consider AGTCAAAGTTCATCTAGGTAATGTAAGATATGCT, for which the PBM binding z-score was found to be 5.13. As to TCATATAGGTAAAAGGAGAAAGTCGGTGTGGTAA, the PBM binding z-score amounted to 0.929. On to CGTCCAAGGTGAGAGAGGTCAGTGAATGCCGAGT, for which the PBM binding z-score amounted to 5.51. The result for CTACCAAGGTGAACAAGGTCGTTGAGTACTATTC reads 6.19; that for TCTAGCAGGCCAGAGGGTAACTCAAGAGGTACGG, -0.204. Consider GCTCGGAGGACAAGGTCAGAGCCTTGTCCGTAGA, for which the PBM binding z-score was 1.43. TCTAGCAGGTCAGAGGGTCACTCAAGAGGTACGG came in with a PBM binding z-score of 4. As for GGAACGAGGGCAAGTTTATAGCAGAGTTTGATGG, the figure is 1.32; as for CGTCCAAGGTCAAGGTCAGAGAAAGAGACTCGAA, 4.57. TCAGCTAGGTCAGTTGGTCAGCTAACGAGCTGCC came in with a PBM binding z-score of 0.211. Regarding CCTATTTGGTCAAGGTCACACACGCTATAGGTAC, the PBM binding z-score was found to be 4.18.

On to CCGACTGGGCCAAAGGTCATTGATTCCAATGCTC, for which the PBM binding z-score was found to be 4.58. The sequence GCTATTAGTAGAAAGGGCAACCGAATGATTCTCG returned a PBM binding z-score of 0.11.

As for CTCTAAAGGTCGTGCTCAGGTGAGTATACCAAAC, the PBM binding z-score amounted to 3.27. The sequence CAAACTAGGTCACGAATGGTCAAAGTCGAATGAC yielded a PBM binding z-score of 3.05. The result for TCATATAGGTAAACAGGTGAAAGGCCGTAAGTTA reads 0.988; that for AGCATGAGGTTACCAAAGATCAGGGAAACGCTTG, 1.28.

In the case of CGAACTAGGTCAGCACAGGACAGTGAAGGATGAT, the PBM binding z-score turned out to be 0.981. ATATGTAGGTTAAGGGTCATTCAAGTTGGTTCGC registered a PBM binding z-score of 5.82. In turn, CGAAATAGGTCATTGACAGGACAGTGAATAGTAA yielded a PBM binding z-score of 3.26. In turn, CGAACGAGGGCATGAGTTGAGAGCAAATGCCGAT came in with a PBM binding z-score of 1.01. TATACAGGGTCACAGGCCAGAGTACGAATGTCGA displayed a PBM binding z-score of 4.92. Regarding CTTAGCAGGCCAGGGTCACTCAAGCATTTCGCTT, the PBM binding z-score turned out to be 2.67. CAAACTAGGTCATCCAGGACAGTGAATACATTGA showed a PBM binding z-score of 4.58. TCTTGTAGATCAATAGAGGGTAAGAAAGTGCGCT had a PBM binding z-score of 0.717.

Sequence CCACCAAGGTGAACAAGGTCGTTGATTACTATTC came in with a PBM binding z-score of 6.23. Sequence TCGAGTAGGTTAGTCGGGGCCTTCAGCCAACATA returned a PBM binding z-score of -0.158.

As to CCTTACTGGTCACTGACAGGTTATAGCATTTGGA, the PBM binding z-score amounted to 0.592. CCTGCTAGGTCATCGTCAGCTAATCTACAGTATG yielded a PBM binding z-score of 1.87. For the sequence ACAGACAGGTGAGTGAAGGCAACTCAGCTGGACG, the PBM binding z-score is -0.535. The sequence TCGAGTAGGTTACCAATGGTGCATTCAGCTTTCT yielded a PBM binding z-score of 0.228. ATCTCTAGGTAAGACTCAATTCAGTGAAGAACGC registered a PBM binding z-score of 0.199. Consider TCTAGCAGGCCAGAGAGTCACTCAAGAGGTACGG, for which the PBM binding z-score is -0.279. The result for CCGACTGGGGCATTAGGTTACCATAAGCCAGCCC reads -0.353.
